Compounds with a hit are over-represented: about 18% of the library has one in this group of screens.
DT40 TDP1 CPT = DT40-hTDP1 cell growth loss with CPT | chicken DT40 Tdp1-/-;hTDP1 cells + 20 nM CPT, ATP luminescence, 48 h | Potency, µM (series often up to 46.2 µM), usual class: inhibitors | 420,000 tested, 12% active; note: nearly all actives have a fitted effect of over 55% in size
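Chicken DT40 Tdp1-/- cells complemented with human TDP1, 400 cells/well, exposed to compounds plus 20 nM camptothecin for at least 48 h at 37 C; viability read as ATP content by CellTiter-Glo luminescence.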
LDHA block = blocks human lactate dehydrogenase A. P00338. purified LDHA, NADH/diaphorase-resazurin fluorescence; stronger effect = lower value. activity change, % (values are at about 110 or 230 µM). 480,000 tested, 0.15% active. AID 1347041; in the data active = activity change below about -30%; inconclusive = mostly about -25% to -30%
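Remaining NADH was detected by diaphorase (0.133 mg/mL) converting 37 µM resazurin to fluorescent resorufin, read at 0 and 20 minutes. The preceding 5-minute room-temperature reaction used 2 nM LDHA, 0.2 mM sodium pyruvate and 0.06 mM NADH at pH 7.4.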
RORgamma inh = blocks mouse ROR gamma transcriptional activity; P51450; Drosophila S2 Gal4-RORgamma UAS-luciferase reporter, 20 h; Potency, µM (titrated, usually from 53.6 µM), actives largely listed as inhibitors; 310,000 tested, 5.4% active; note: nearly all actives have a fitted effect of over 60% in size
Target sequence (P51450 whole entry, looked up, the tested form may be a part): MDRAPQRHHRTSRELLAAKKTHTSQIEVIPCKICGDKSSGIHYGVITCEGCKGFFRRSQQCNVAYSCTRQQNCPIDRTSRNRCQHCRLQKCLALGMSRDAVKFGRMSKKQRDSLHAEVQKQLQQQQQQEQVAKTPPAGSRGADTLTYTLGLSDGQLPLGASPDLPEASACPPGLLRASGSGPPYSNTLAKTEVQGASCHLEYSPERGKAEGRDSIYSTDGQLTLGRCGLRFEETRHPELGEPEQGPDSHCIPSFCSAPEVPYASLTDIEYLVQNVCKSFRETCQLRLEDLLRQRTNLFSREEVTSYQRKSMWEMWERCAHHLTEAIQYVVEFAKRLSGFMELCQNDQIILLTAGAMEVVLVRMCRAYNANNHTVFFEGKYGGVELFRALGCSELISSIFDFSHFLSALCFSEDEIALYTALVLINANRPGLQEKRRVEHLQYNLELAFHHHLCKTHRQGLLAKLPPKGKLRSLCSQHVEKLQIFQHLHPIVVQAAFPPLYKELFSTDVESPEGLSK
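In this cell-based reporter format, copper sulfate (700 uM final) drives Gal4–ROR gamma fusion expression from a metallothionein promoter in Drosophila Schneider cells; compounds preincubated 1 hr, reporter read after 20 hr at ambient temperature.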
DT40 TDP1 no CPT = qHTS for Inhibitors of human tyrosyl-DNA phosphodiesterase 1 (TDP1): qHTS in cells in absence of CPT | DT40 Tdp1-/- hTDP1 cells, no CPT, ATP luminescence, 48 h | AID 686978, 2013 | 420,000 tested, 15% active | Potency, µM (doses to about 46.2 µM), hits mostly inhibitors; note: nearly all actives have a fitted effect of over 55% in size
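Luminescent ATP content (CellTiter-Glo) served as the growth readout. Knockout chicken DT40 cells expressing human TDP1 were exposed to compounds without camptothecin for a minimum 48 hr at 37 °C.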
IL1B secr inh = blocks inflammasome-driven IL-1 beta release; 360,000 tested, 4.7% active; activity change, % at 57.5 µM; THP-1 LPS/ATP IL-1B secretion, AlphaLISA, 16 h; stronger effect = lower value; in the data active = activity change below about -50%; inconclusive = mostly about -30% to -49%
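THP-1 cells pretreated 1 hr with compounds (up to 57.5 uM final), then stimulated with LPS (250 ng/mL final) plus ATP (1.25 mM final); secreted IL-1B measured by AlphaLISA after 16 hr, decreased signal indicating inhibition.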
Gal4-VP16 FLuc = inhibits Gal4-VP16 luciferase reporter, ROR gamma counter-screen; Drosophila S2 Gal4-VP16 UAS-luciferase, luminescence, 20 h; Potency, µM (doses to about 53.6 µM), most hits filed as inhibitors; 310,000 tested, 3.5% active; AID 2546;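 note: Gal4-VP16 expression switched on by copper sulfate through the metallothionein promoter; nearly all actives have a fitted effect of over 50% in size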
A number is an active result; . = inactive; ? = inconclusive; / = no result shown; ! = not active in a repeat; [ ] = another dose, or the depositor's remark. Unless noted, calls come from the whole dose curve; as a rule, active = well fitted curve in the direction sought with a large enough effect; inconclusive = small, poorly fitted or top-dose-only effect, or another doubt; inactive = no such curve, though single readings can be large; an effect the other way counts as inactive or inconclusive.

SMILES | DT40 TDP1 CPT | LDHA block | RORgamma inh | DT40 TDP1 no CPT | IL1B secr inh | Gal4-VP16 FLuc
CC(C)COc1ccc(C(=O)N(Cc2ccc(N(C)C)cc2)Cc2ccco2)cc1 | 18.4µM | . | / | 14.6µM | / | /
O=C(COc1ccc2c3c(c(=O)oc2c1)CCC3)N1CCN(c2ccc(F)cc2)CC1 | ? | . | . | . | . | .
COc1ccc2cc(C(c3nnnn3CCc3ccccc3)N3CCC(O)CC3)c(=O)[nH]c2c1 (stereo unspecified) | . | . | . | . | . | .
Cc1ccc(NC(=O)CCC(=O)N2CCSc3ccccc32)cc1 | 16.4µM | . | / | ? | / | /
CC(=O)c1ccc(/C=C/c2nc3ccccc3n2C)o1 | ? | . | 10µM | ? | . | ?
CC(=O)Oc1ccc(Cl)cc1/C=C/c1ccc2ccccc2n1 | ? | . | . | 29µM | . | .
CCCn1nnnc1CN1CCCC1c1ccc2c(c1)OCCO2 (stereo unspecified) | / | . | / | / | / | /
O=C(NN=C1CCCC1)c1ccc(O)cc1 | . | . | 11µM | . | . | ?
CCN(CC)c1ccc(-c2nn3c(-c4cccnc4)nnc3s2)cc1 | 18µM | . | . | 21µM | . | ?
Cc1cc(C)c(C)c(S(=O)(=O)N2CCCc3ccccc32)c1C | / | . | / | / | / | /
COc1ccc(Nc2cc(NCCCO)c([N+](=O)[O-])c3nonc23)cc1 | . | . | . | . | . | .
Cc1ccccc1CNC(=O)c1sc2ncnc(N(C)C3CCCCC3)c2c1C | ? | . | / | 21µM | / | /
O=C(CSc1nc2c(c(=O)n1CCc1ccccc1)SCC2)Nc1ccc(Cl)cc1 | / | . | / | / | / | /
CC(/C=N/NC(=O)c1cc(-c2cccnc2)nc2c1c(C)nn2-c1ccccc1)=C\c1ccccc1 | 18µM | . | ? | 13µM | . | .
Cc1ccc2c(c1)N(C(=O)CCC(=O)NCc1cccc(Cl)c1)CC(C)O2 (stereo unspecified) | ? | . | . | 16µM | ? | .
Oc1ccc(Cl)cc1CNCC1CCCO1 (stereo unspecified) | ? | . | . | ? | . | .
C=CCn1nc([N+](=O)[O-])nc1Sc1cccc2cccnc12 | 5.2µM | . | 8.9µM | 4.1µM | -99 | ?
c1coc(CNc2c3c(nc4ncnn24)CCCC3)c1 | ? | . | . | . | . | .
CC(=O)C1=CCC(c2ccc(Br)cc2)N(S(=O)(=O)c2ccc(C)cc2)C1 (stereo unspecified) | 18µM | . | / | ? | -52 | /
Cc1ccc2nc(N3C(=O)C(O)=C(C(=O)c4ccc(C)o4)C3c3ccco3)sc2c1 (stereo unspecified) | . | . | / | . | . | /
O=C(CCc1ncc(-c2ccc(F)cc2F)o1)N1CCN(S(=O)(=O)c2cc(F)ccc2F)CC1 | / | . | / | / | / | /
CNC(=S)Nc1ccc(OC(F)(F)F)cc1 | . | . | 7.1µM | . | . | 10µM
COC(=O)c1cc(CSc2nc3ccccc3[nH]2)oc1C | 15µM | . | ? | 23µM | . | ?
COC(=O)c1cc(N2CCOCC2)ccc1NC(=O)c1cccc(C#N)c1 | / | . | / | / | / | /
CCS(=O)(=O)N(Cc1ccc(C)cc1)c1c(C)n(C)n(-c2ccccc2)c1=O | / | . | / | / | / | /
SMILES | DT40 TDP1 CPT | LDHA block | RORgamma inh | DT40 TDP1 no CPT | IL1B secr inh | Gal4-VP16 FLuc
COc1cc(OC)cc(-c2cc3nc(C)c(CCC(=O)Nc4nc(C)cs4)c(C)n3n2)c1 | 18µM | . | ? | 10µM | . | ?
Cc1nn(C)cc1/C=N\NC(=O)c1csc2c1CCCC2 | ? | . | ? | ? | . | ?
COc1ccc(NC(=O)C2(C)Cc3c(-c4ccc(NC(C)=O)cc4)ccnc3O2)cn1 (stereo unspecified) | 21µM | . | / | ? | ? | /
Cc1ccccc1NC(=O)CSc1nc2ccc(NC(=O)CCc3ccccc3)cc2s1 | ? | . | / | 9.2µM | / | /
CC1=CC(C)(C)n2c(O)c(N=NC(N)=S)c3cccc1c32 | ? | . | 1.1µM | ? | . | 2µM
COc1ccc(C23CC4CC(C2)CC(c2ccc(OC)c(C(=O)NC(c5ccccc5)c5ccccc5)c2)(C4)C3)cc1C(=O)NC(c1ccccc1)c1ccccc1 | / | . | / | / | / | /
CCOc1cc(NC(=O)c2cccs2)c(OCC)cc1NC(=O)CCC(=O)NCC1CCCO1 (stereo unspecified) | . | . | . | ? | . | .
COc1ccc(C)cc1N(C(=O)c1ccccc1F)c1nc2ccccc2s1 | ? | . | . | 18µM | . | .
Cc1cc(C)c2cc(C#N)c(NCCOC(=O)c3ccccc3C)nc2c1 | . | . | . | ? | -60.4 | .
Cn1cnc2c1c(=O)n(CC(=O)N(CCc1cccs1)Cc1cccs1)c(=O)n2C | / | . | / | / | / | /
c1ccc(Cn2ncc3c(NCc4ccco4)ncnc32)cc1 | ? | . | . | ? | . | .
CCN(CC)C(=O)Cc1n[nH]c(=O)c2ccccc12 | / | . | / | / | / | /
Cc1ccc(C(=O)C(NC(=O)c2ccco2)Nc2cccc(C)c2)cc1 (stereo unspecified) | / | . | / | / | / | /
Cn1cccc1C(=O)N1CCC[C@@]2(CCN(c3ccccc3)C2)C1 | ? | / | . | 25.9µM | / | .
NC(=S)N/N=C/c1ccccc1O | ? | . | 3.5µM | ? | . | 6.3µM
O=c1cccc2c1c1cc[nH]c3ccc(=O)n2c31 | 9.2µM | . | / | 18µM | -72 | /
CCC(Sc1nc2n[nH]c(C)c2c(=N)n1-c1cccc(Cl)c1C)C(=O)N(CC)CC (stereo unspecified) | ? | . | . | ? | . | .
CCOc1ccc(CCN2C(=S)N([C@@H](CC(C)C)CN3CCCC3CN3C(=S)NC[C@@H]3CC(C)C)C[C@@H]2Cc2ccc(O)cc2)cc1 (stereo partly specified) | 18.4µM | . | / | ? | ? | /
CN1CCN(c2ccc(S(=O)(=O)N3CCCCC3)cc2NC(=O)COc2ccc([N+](=O)[O-])cc2)CC1 | . | . | / | . | . | /
O=C(COC(=O)c1nn(-c2ccccc2)c(=O)c2ccccc12)Nc1ccccc1Cl | / | . | / | / | / | /
S=C(NCC1CCCO1)Nc1ccccc1 (stereo unspecified) | . | . | 11µM | . | . | .
CCc1ccc2c(c1)[C@H]1OCC[C@H]1[C@@H](c1cccs1)N2 | 13µM | . | ? | 7.31µM | . | .
COc1ccc(N2CCN(C(=O)c3nc(-c4ccc(Cl)cc4)n4c3CCCCC4)CC2)cc1 | ? | . | / | 21µM | / | /
Cc1sc(NC2CC2)nc1-c1ccc(NS(C)(=O)=O)cc1 | / | . | / | / | / | /
Cc1cc(C)c(O)c(-c2cc(C(=O)NCc3ccccc3)[nH]n2)c1 | 18µM | . | . | ? | ? | .
CC(=O)Nc1cc(-c2nc3ccc(C)cc3o2)ccc1Cl | / | . | / | / | / | /
COCCNC(=O)CCSc1nc(-c2ccc(OC)cc2)cc(C(F)(F)F)n1 | 23.1µM! | . | ? | 20.6µM | . | .
O=C(O)C(c1c[nH]c2ccc(CO)cc12)N1CCN(CCNc2cc(=O)oc3ccccc23)CC1 (stereo unspecified) | / | . | / | / | / | /
